About 79,000 compounds went through this panel and 15% of them were active in at least one assay; those are over-represented in the sample as a whole. A number with no mark means an inactive call. The source made the active and inactive calls. Cut-off read from the data, not from the text of the source: active = growth inhibition above about 70%; inactive = the rest.
Key:
[1] = NCI Yeast Anticancer Drug Screen. Data for the rad50 strain (AID 155);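 note: 0% = growth of vehicle-only cultures of the same strain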; details: S. cerevisiae rad50 strain growth inhibition, stronger effect = higher value
Summary of the method: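 Cells are treated with compound, grown, and their growth is then scored against vehicle-only cultures of the same repair-deficient yeast strain.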

[2] = NCI Yeast Anticancer Drug Screen. Data for the mec2-1 strain (AID 157); details: S. cerevisiae mec2-1 strain, stronger effect = higher value
Summary of the method: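 Each compound was tested on mec2-1 yeast, a strain altered in DNA damage repair or cell cycle control. Growth inhibition is reported relative to vehicle.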

[3] = NCI Yeast Anticancer Drug Screen. Data for the sgs1 mgt1 strain (AID 161);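 note: 0% = growth of cultures given vehicle only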; details: S. cerevisiae sgs1 mgt1 strain, stronger effect = higher value
Summary of the method: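 Read-out: growth inhibition vs vehicle controls. Cells: mutant yeast strain deficient in DNA damage repair.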

[4] = NCI Yeast Anticancer Drug Screen. Data for the cln2 rad14 strain (AID 165);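 note: 0% = growth equal to vehicle treated cultures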; details: S. cerevisiae cln2 rad14 strain, stronger effect = higher value
Summary of the method: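 Test compounds were added to cln2 rad14 yeast cultures; inhibition of growth was then determined by comparison with vehicle treatment.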

[5] = NCI Yeast Anticancer Drug Screen. Data for the bub3 strain (AID 167); details: S. cerevisiae bub3 mutant strain, stronger effect = higher value
Summary of the method: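 Part of a panel of yeast mutants defective in DNA damage repair or cell cycle regulation. Each strain is grown with compound, and inhibition is calculated relative to solvent-treated cultures.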

[6] = NCI Yeast Anticancer Drug Screen. Data for the mlh1 rad18 strain (AID 175); details: S. cerevisiae mlh1 rad18 strain growth inhibition, stronger effect = higher value
Summary of the method: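 Inhibition values reflect reduced growth of mutant yeast versus vehicle-treated controls following compound exposure; the mutations affect DNA damage repair.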

[7] = at 5.0 µM (retest, dose inferred, filed as 0.5)
[8] = at 50.0 µM (retest, dose inferred, filed as 5.0)

For `CCCCCCCCCCNC(=O)C[n+]1cccc(C(=O)NCc2ccccc2)c1`, the growth inhibition [1, 7] was 8%, the growth inhibition [1, 8] was 99% (active) and the growth inhibition ([1]; at 50.0 µM) was 99.5% (active). For the same molecule, the growth inhibition [2, 7] was -1%, the growth inhibition [2, 8] was 100% (active) and the growth inhibition ([2]; at 50.0 µM) was 99.7% (active). For the same molecule, the growth inhibition [3, 7] was 5%, the growth inhibition [3, 8] was 100% (active) and the growth inhibition ([3]; at 50.0 µM) was 99.5% (active). For the same molecule, the growth inhibition [4, 7] was 14%, the growth inhibition [4, 8] was 99% (active) and the growth inhibition ([4]; at 50.0 µM) was 98.8% (active). The growth inhibition [5, 7] was 8%, the growth inhibition [5, 8] was 99% (active) and the growth inhibition ([5]; at 50.0 µM) was 99.4% (active). The growth inhibition [6, 7] was 11%, the growth inhibition [6, 8] was 99% (active) and the growth inhibition ([6]; at 50.0 µM) was 99.5% (active).

For `COC(=O)/C(=N\NC(=O)c1ccccc1O)C(C#N)c1ccc(Cl)cc1` (stereo not given), the growth inhibition [1, 7] was -4%, the growth inhibition [1, 8] was 44% and the growth inhibition ([1]; at 50.0 µM) was 62.1%. For the same molecule, the growth inhibition [2, 7] was -1%, the growth inhibition [2, 8] was 65% and the growth inhibition ([2]; at 50.0 µM) was 54.8%. The growth inhibition [3, 7] was 13%, the growth inhibition [3, 8] was 73% (active) and the growth inhibition ([3]; at 50.0 µM) was 68%. The growth inhibition [4, 7] was -7%, the growth inhibition [4, 8] was 42% and the growth inhibition ([4]; at 50.0 µM) was 43.4%. For the same molecule, the growth inhibition [5, 7] was -3%, the growth inhibition [5, 8] was 79% (active) and the growth inhibition ([5]; at 50.0 µM) was 71.8% (active). For the same molecule, the growth inhibition [6, 7] was 0%, the growth inhibition [6, 8] was 60% and the growth inhibition ([6]; at 50.0 µM) was 70.6% (active).

In the case of `S=C(N/N=C/c1ccccn1)N1CC2CCC(CC2)C1`, the growth inhibition [1, 7] is reported as 99% (active), the growth inhibition [1, 8] is reported as 100% (active) and the growth inhibition ([1]; at 50.0 µM) is reported as 90.2% (active). For the same molecule, the growth inhibition [2, 7] was 99% (active), the growth inhibition [2, 8] was 100% (active) and the growth inhibition ([2]; at 50.0 µM) was 93.5% (active). For the same molecule, the growth inhibition [3, 7] was 98% (active), the growth inhibition [3, 8] was 99% (active) and the growth inhibition ([3]; at 50.0 µM) was 92% (active). The growth inhibition [4, 7] was 97% (active), the growth inhibition [4, 8] was 100% (active) and the growth inhibition ([4]; at 50.0 µM) was 93.2% (active). For the same molecule, the growth inhibition [5, 7] was 99% (active), the growth inhibition [5, 8] was 99% (active) and the growth inhibition ([5]; at 50.0 µM) was 92.7% (active). The growth inhibition [6, 7] was 99% (active), the growth inhibition [6, 8] was 99% (active) and the growth inhibition ([6]; at 50.0 µM) was 89.7% (active).

`CCCC[NH-].CCCC[NH-].[I][Pt+2][I]` gave a growth inhibition [1, 7] of 30%, a growth inhibition [1, 8] of 67% and a growth inhibition ([1]; at 50.0 µM) of 29.2%. It also gave a growth inhibition [2, 7] of 22%, a growth inhibition [2, 8] of 49% and a growth inhibition ([2]; at 50.0 µM) of 15%. The growth inhibition [3, 7] was 48%, the growth inhibition [3, 8] was 70% (active) and the growth inhibition ([3]; at 50.0 µM) was 60.6%. The growth inhibition [4, 7] was 53%, the growth inhibition [4, 8] was 57% and the growth inhibition ([4]; at 50.0 µM) was 15.2%. The growth inhibition [5, 7] was 56%, the growth inhibition [5, 8] was 68% and the growth inhibition ([5]; at 50.0 µM) was 49.4%. It also gave a growth inhibition [6, 7] of 20%, a growth inhibition [6, 8] of 62% and a growth inhibition ([6]; at 50.0 µM) of 41.4%.

For `Cc1nc2c(Cl)nc(Cl)nc2s1`, the growth inhibition [1, 7] was -10%, the growth inhibition [1, 8] was 98% (active) and the growth inhibition ([1]; at 50.0 µM) was 98.5% (active). The growth inhibition [2, 7] was 35%, the growth inhibition [2, 8] was 98% (active) and the growth inhibition ([2]; at 50.0 µM) was 98.5% (active). For the same molecule, the growth inhibition [3, 7] was 20%, the growth inhibition [3, 8] was 97% (active) and the growth inhibition ([3]; at 50.0 µM) was 98.7% (active). The growth inhibition [4, 7] was -8%, the growth inhibition [4, 8] was 97% (active) and the growth inhibition ([4]; at 50.0 µM) was 95.5% (active). For the same molecule, the growth inhibition [5, 7] was 15%, the growth inhibition [5, 8] was 98% (active) and the growth inhibition ([5]; at 50.0 µM) was 98.3% (active). For the same molecule, the growth inhibition [6, 7] was 23%, the growth inhibition [6, 8] was 97% (active) and the growth inhibition ([6]; at 50.0 µM) was 98.2% (active).

`CC12CCC(=O)C=C1CCC1C2CCC2(C)C(C(=O)Cn3cnc4c(=S)nc[nH]c43)CCC12` (stereo not given) showed a growth inhibition [1, 7] of 11%, a growth inhibition [1, 8] of 25% and a growth inhibition ([1]; at 50.0 µM) of 32.2%. The growth inhibition [2, 7] was 5%, the growth inhibition [2, 8] was -6% and the growth inhibition ([2]; at 50.0 µM) was 24.6%. For the same molecule, the growth inhibition [3, 7] was -2%, the growth inhibition [3, 8] was 23% and the growth inhibition ([3]; at 50.0 µM) was 37.5%. It also gave a growth inhibition [4, 7] of -26%, a growth inhibition [4, 8] of 19% and a growth inhibition ([4]; at 50.0 µM) of 14.8%. The growth inhibition [5, 7] was 0%, the growth inhibition [5, 8] was 16% and the growth inhibition ([5]; at 50.0 µM) was -4.65%. It also gave a growth inhibition [6, 7] of -2%, a growth inhibition [6, 8] of 22% and a growth inhibition ([6]; at 50.0 µM) of -4.7%.

For `CC1C(c2ccc(Cl)cc2)c2cc3c(cc2OC1N1CCOCC1)OCO3` (stereo not given), the growth inhibition [1, 7] was -19%, the growth inhibition [1, 8] was 6% and the growth inhibition ([1]; at 50.0 µM) was 48.4%. It also gave a growth inhibition [2, 7] of -30%, a growth inhibition [2, 8] of -7% and a growth inhibition ([2]; at 50.0 µM) of 58.4%. The growth inhibition [3, 7] was -24%, the growth inhibition [3, 8] was -4% and the growth inhibition ([3]; at 50.0 µM) was 82.2% (active). The growth inhibition [4, 7] was -27%, the growth inhibition [4, 8] was 5% and the growth inhibition ([4]; at 50.0 µM) was 90% (active). For the same molecule, the growth inhibition [5, 7] was -29%, the growth inhibition [5, 8] was -24% and the growth inhibition ([5]; at 50.0 µM) was 91.3% (active). The growth inhibition [6, 7] was -39%, the growth inhibition [6, 8] was 8% and the growth inhibition ([6]; at 50.0 µM) was 59.4%.

Molecule `CCOc1ccc2nc([NH-])sc2c1.CCOc1ccc2nc([NH-])sc2c1.[Cl][Pt+2][Cl]` has a growth inhibition [1, 7] of -1%, a growth inhibition [1, 8] of -1% and a growth inhibition ([1]; at 50.0 µM) of 26.4%. For the same molecule, the growth inhibition [2, 7] was -1%, the growth inhibition [2, 8] was 4% and the growth inhibition ([2]; at 50.0 µM) was 35.5%. It also gave a growth inhibition [3, 7] of -1%, a growth inhibition [3, 8] of 15% and a growth inhibition ([3]; at 50.0 µM) of 47.8%. The growth inhibition [4, 7] was -2%, the growth inhibition [4, 8] was -7% and the growth inhibition ([4]; at 50.0 µM) was 17.9%. The growth inhibition [5, 7] was -2%, the growth inhibition [5, 8] was -6% and the growth inhibition ([5]; at 50.0 µM) was -4.85%. The growth inhibition [6, 7] was -2%, the growth inhibition [6, 8] was 3% and the growth inhibition ([6]; at 50.0 µM) was 62.1%.

With `O=c1[nH]c2c([N+](=O)[O-])cc(Cl)cc2nc1/C=C(\O)c1ccc(Cl)cc1` the growth inhibition [1, 7] was -16%, the growth inhibition [1, 8] was 91% (active) and the growth inhibition ([1]; at 50.0 µM) was 96.8% (active). The growth inhibition [2, 7] was 20%, the growth inhibition [2, 8] was 87% (active) and the growth inhibition ([2]; at 50.0 µM) was 95.3% (active). The growth inhibition [3, 7] was -3%, the growth inhibition [3, 8] was 78% (active) and the growth inhibition ([3]; at 50.0 µM) was 95.3% (active). For the same molecule, the growth inhibition [4, 7] was -27%, the growth inhibition [4, 8] was 83% (active) and the growth inhibition ([4]; at 50.0 µM) was 65%. The growth inhibition [5, 7] was 17%, the growth inhibition [5, 8] was 87% (active) and the growth inhibition ([5]; at 50.0 µM) was 89.8% (active). For the same molecule, the growth inhibition [6, 7] was 13%, the growth inhibition [6, 8] was 95% (active) and the growth inhibition ([6]; at 50.0 µM) was 97.2% (active).

With `COC(=O)/C=C1/OC(c2ccccc2)=C(C)C1=O` the growth inhibition [1, 7] was 6%, the growth inhibition [1, 8] was 6% and the growth inhibition ([1]; at 50.0 µM) was 30.7%. The growth inhibition [2, 7] was 18%, the growth inhibition [2, 8] was 18% and the growth inhibition ([2]; at 50.0 µM) was 30.7%. For the same molecule, the growth inhibition [3, 7] was 14%, the growth inhibition [3, 8] was 14% and the growth inhibition ([3]; at 50.0 µM) was 48.9%. The growth inhibition [4, 7] was -6%, the growth inhibition [4, 8] was -6% and the growth inhibition ([4]; at 50.0 µM) was -7.85%. The growth inhibition [5, 7] was 0%, the growth inhibition [5, 8] was 0% and the growth inhibition ([5]; at 50.0 µM) was 5.8%. The growth inhibition [6, 7] was 8%, the growth inhibition [6, 8] was 8% and the growth inhibition ([6]; at 50.0 µM) was 42.6%.

From PubChem BioAssay (NCI)
